Test results reported in PubChem BioAssay (NCATS).
Values joined by “and” are separate entries in the source; they are usually repeats but may differ in a detail not shown here. Identical values can stand only once. Inconclusive results are not listed. Active and inactive are the calls of the source. Unless noted, the call rests on the fitted dose curve; in most records, active means well fitted curve in the direction sought with a large enough effect; inconclusive means small, poorly fitted or top-dose-only effect, or another doubt; inactive means no such curve, though single readings can be large; an effect the other way counts as inactive or inconclusive.

How the values were obtained:
[1] = Cell Viability - HepG2 (AID 433; calls by dose curve;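 further: potency means the concentration at half of the fitted maximal effect; potency for ATP loss meaning cytotoxicity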); conditions: qHTS
How it was run: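 In this qHTS format, a 40 h, 37 °C compound incubation of HepG2 cells in complete medium precedes a 20 min CellTiter-Glo step at room temperature. Tamoxifen and doxorubicin serve as positive controls; Hill-equation fits yield AC50.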

[2] = Cell Viability - MRC5 (AID 434; calls by dose curve;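 further: potency means the concentration at half of the fitted maximal effect; potency reflects cytotoxicity seen as loss of intracellular ATP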); conditions: MRC5 lung fibroblast viability, qHTS
How it was run: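 AC50 values come from Hill-equation fits of intracellular ATP loss, measured by CellTiter-Glo luminescence. Normal lung fibroblasts (MRC5) had 40 hr compound treatment at 37 C, normalized between DMSO and 100 uM tamoxifen.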

[3] = Cell Viability - SK-N-SH (AID 435; calls by dose curve;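 further: potency means the concentration at half of the fitted maximal effect; compound exposure lasted 40 h at 37 °C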); conditions: SK-N-SH neuroblastoma cell viability qHTS
How it was run: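 Human neuroblastoma line, 40 h exposure at 37 °C, ATP quantified via luciferase luminescence; DMSO and 100 uM tamoxifen define 0 and 100% inhibition for AC50 fitting.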

[4] = Cell Viability - HUV-EC-C (AID 542); conditions: HUV-EC-C endothelial cell viability, qHTS; series mostly up to 92.2 µM; further: on the % scale 0 is the no-effect control and ±100 the full control effect; nearly all actives have a fitted effect of over 35% in size
How it was run: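 Cells were seeded at 1000 per well and incubated 5 hr at 37 °C before compound addition. After 40 hr at 37 °C, CellTiter-Glo reagent was added for 20 min and luminescence read. AC50 values came from Hill-equation modelling.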

[5] = Cell Viability - Renal Proximal Tubule (AID 545); conditions: renal proximal tubule cells viability, at 91.7 µM (top of the series); further: nearly all actives have a fitted effect of over 40% in size
How it was run: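 In this qHTS format, normal rat kidney-derived proximal tubule cells in complete culture medium receive compound titrations, then sit 40 hours at 37 °C before luciferase-based ATP quantitation; potency is reported as AC50 from concentration-response curves.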

[6] = Cell Viability - Mesenchymal (AID 546); conditions: mesenchymal cells viability, qHTS; series mostly up to 91.7 µM;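 further: cells exposed to compound for 40 hours before reading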
How it was run: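 CellTiter-Glo luminescence (intracellular ATP, 20 min room temperature) after 40 hr compound exposure at 37 °C of 1000 glomerulus-derived human kidney mesenchymal cells/well; AC50 values obtained by fitting qHTS concentration-response data to the Hill equation.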

[7] = Cellular Toxicity (caspase-3) Jurkat (AID 655); conditions: Jurkat caspase-3 activation, luminescence, DMSO = 0%, tamoxifen = 100%; at 92.2 µM (top of the series);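 further: cells exposed to compound for 16 h at 37 °C before reading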
How it was run: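 qHTS in human Jurkat T-cell leukemia line: 16 hr compound treatment at 37 °C, caspase-3/7 activity measured by Caspase-Glo luminescence. AC50 derived from Hill equation.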

[8] = Cellular Toxicity (caspase-3) HUV-EC-C (AID 656); conditions: HUV-EC-C cells, caspase-3 activation (apoptosis), vehicle = 0, 100 µM tamoxifen = 100%; series mostly up to 92.2 µM
How it was run: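 Concentration-dependent caspase 3/7 induction was assessed in HUV-EC-C cells exposed for 16 hours. Data scaled between DMSO and tamoxifen (100 uM) controls.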

[9] = Cellular Toxicity (caspase-3) SHSY5Y (AID 657); conditions: SH-SY5Y caspase-3 activation, DMSO zero, 10 µM staurosporine = 100%; series mostly up to 91.7 µM;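 further: cells exposed to compound for 16 hours at 37 °C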
How it was run: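 Readout: caspase-cleaved peptide-aminoluciferin substrate driving luciferase light in SH-SY5Y neuroblastoma cells after 16 h treatment. Response normalized to DMSO and 10 uM staurosporine controls.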

[10] = Cellular Toxicity (caspase-3) BJ (AID 658); conditions: BJ fibroblasts, luminescence, normalized: DMSO 0%, staurosporine 100%; series mostly up to 91.7 µM
How it was run: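 Caspase-Glo 3/7 luminescence, read 1 hr after reagent at room temperature, in normal BJ fibroblasts exposed 16 hours at 37 °C. AC50 values from Hill-equation concentration-response, scaled between DMSO basal and 10 uM staurosporine as 100%.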

[11] = Cellular Toxicity (caspase-3) MRC-5 (AID 659); conditions: MRC-5 cells, luminescence, normalized: DMSO 0%, 10 µM staurosporine 100%; series mostly up to 91.7 µM
How it was run: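 Luminescent Caspase-Glo 3/7 read-out (1 h, room temperature) after a 16 h, 37 °C compound exposure of MRC-5 lung fibroblasts at 1500 cells/well. Concentration-response AC50 from Hill equation; 0% DMSO, 100% 10 uM staurosporine.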

[12] = Cellular Toxicity (caspase-3) Mesangial (AID 660); conditions: mesangial cells, normalized: DMSO 0%, 100 µM tamoxifen 100%; series mostly up to 91.7 µM;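 further: combined caspase 3 and 7 activity read by Caspase-Glo luminescence; cells exposed to compound for 16 h before the caspase read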
How it was run: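 Seed cells derived from normal human renal glomeruli, incubate 5 h, add compounds across concentrations and incubate 16 h at 37 °C. Caspase 3/7 activation is then quantified by luciferase light, with AC50 derived by Hill modeling.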

[13] = Cellular Toxicity (caspase-3) SK-N-SH (AID 661); conditions: SK-N-SH caspase-3 activation, qHTS, DMSO as zero, staurosporine as full; series mostly up to 91.7 µM
How it was run: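 Cells were seeded and incubated 5 hr at 37 °C, dosed with compound over a concentration range for 16 hr, then given Caspase-Glo 3/7 reagent for 1 hr at room temperature before luminescence reading.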

[14] = Cellular Toxicity (caspase-3) H-4-II-E (AID 663); conditions: H-4-II-E rat hepatoma, scaled: DMSO 0%, 100 µM tamoxifen 100%; series mostly up to 92.2 µM;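 further: cells exposed to compound for 16 hr before readout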
How it was run: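 Caspase 3/7 activation measured by luminescent aminoluciferin substrate cleavage after 16 hr compound treatment of H-4-II-E cells in complete medium. Increase normalized between DMSO (basal) and 100 uM tamoxifen (100%); Hill-equation AC50 from concentration-response.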

[15] = Cellular Toxicity (caspase-3) Renal Proximal Tubule (AID 667); conditions: renal proximal tubule cells, at 91.7 µM (top of the series);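 further: cells exposed to compound for 16 hours at 37 °C before detection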
How it was run: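 Caspase-Glo 3/7 read-out, rat primary kidney proximal tubule cells. Compound exposure 16 h, 37 °C; detection after 1 h at RT. Activity scaled to DMSO and 10 uM staurosporine.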

[16] = MultiTox-Fluor Cytotoxicity Assay - LYMP1-001 - Dead Cells (AID 946); conditions: LYMP1-001 lymphoblastoid cells, dead-cell protease fluorescence; series mostly up to 92.2 µM
How it was run: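 Seed 2500 LYMP1-001 cells/well, incubate 5 hr at 37 C; add compound, 16 hr at 37 C; add MultiTox-Fluor reagent, 60 min RT; read dead-cell fluorescence Ex/Em=485/520. Normalize to DMSO and 15 uM tetraoctylammonium bromide.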

[17] = Cell Viability - LYMP1-002 - Assay at 16 hr (AID 948); conditions: LYMP1-002 lymphoblastoid cell viability; series mostly up to 92.2 µM;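 further: 0% = DMSO alone and full effect = 92 µM tetraoctylammonium bromide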
How it was run: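 In this qHTS, lymphoblastoid LYMP1-002 cells (human) receive compounds for 16 hr at 37 C. Viability is taken from CellTiter-Glo ATP luminescence, and AC50 derives from standard Hill fits.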

[18] = MultiTox-Fluor Cytotoxicity Assay - LYMP1-003 - Dead Cells (AID 961); conditions: LYMP1-003 lymphoblastoid cells, dead-cell protease fluorescence; series mostly up to 92.2 µM; further: nearly all actives have a fitted effect of over 70% in size
How it was run: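 LYMP1-003 lymphoblastoid, 2500 cells/well, 5 hr settle then 16 hr cpd at 37 C; MultiTox-Fluor reagent 60 min RT; Ex/Em 485/520 dead-cell signal; norm. DMSO = 0%, 15 uM tetraoctylammonium bromide = 100%; Hill AC50.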

[19] = qHTS assay for cell viability of HEK293 cells (AID 743288); conditions: ATP luminescence (CellTiter-Glo), 18 h; max response: active compounds read low; further: on the % scale 0 is the no-effect control and ±100 the full control effect; nearly all actives have a fitted effect of over 50% in size
How it was run: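 HEK293, 18 h, 37 C, ATP luminescence. Cells at 2,000/well were allowed at least 5 h to settle before dosing; CellTiter-Glo developed 30 min at RT.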

[20] = qHTS assay for cell viability of the p53RE-bla HCT-116 cell line (AID 743292); conditions: p53RE-bla HCT-116 viability, ATP luminescence, 16 h; series mostly up to 95 µM; further: on the % scale 0 is the no-effect control and ±100 the full control effect; nearly all actives have a fitted effect of over 55% in size
How it was run: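 Luminescent ATP quantitation (CellTiter-Glo) served as the viability read-out; reagent was added after 16 h compound exposure at 37 C and read after 30 min at room temperature. Cells: p53RE-bla HCT-116, 4,000 per well.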

[21] = primary cells of rat origin unless noted
[22] = primary cells freshly taken from rat, solvent-only wells 0%, staurosporine 100% unless noted

Cc1ccccc1N
inactive: Potency [1] > 92 µM | Potency [2] > 92 µM | Potency [3] > 92 µM | Potency [4] | activity change, negative = cytotoxicity [5] -0.93% | activity change, negative = cytotoxicity ([5]; primary cells of rat origin) -4.73% | outcome [6] | caspase-3 activation [7] 11.5% and 2.29% | outcome [8] | outcome [9] | outcome [10] | outcome [11] | outcome [12] | outcome [13] | outcome [14] | caspase-3 activation [15] -5.94% | caspase-3 activation ([15]; primary cells freshly taken from rat, solvent-only wells 0%, staurosporine 100%) 22.1% | Potency [16] | Potency [17] | Potency [18] | max response [19] -10.9% and 0.49% | Potency [20]

C[C@]12CC[C@H]3[C@@H](CCC4=CC(=O)CC[C@@]43C)[C@@H]1CC[C@@H]2O
inactive: Potency [1] > 92 µM | Potency [2] > 92 µM | Potency [3] > 92 µM | Potency [4] | activity change, negative = cytotoxicity [5, 21] -15.1% [at 91.7 µM] | outcome [6] | caspase-3 activation [7] 4.38% | outcome [8] | outcome [9] | outcome [10] | outcome [11] | outcome [12] | outcome [13] | outcome [14] | caspase-3 activation [15, 22] -4.12% [at 91.7 µM] | Potency [16] | Potency [17] | Potency [18] | max response [19] -9.57% | Potency [20]

O=[N+]([O-])c1ccc(Cl)c(Cl)c1
inactive: Potency [1] > 92 µM | Potency [2] > 92 µM | Potency [3] > 92 µM | Potency [4] | activity change, negative = cytotoxicity [5, 21] -5.41% [at 91.7 µM] | outcome [6] | caspase-3 activation [7] 0.916% | outcome [8] | outcome [9] | outcome [10] | outcome [11] | outcome [12] | outcome [13] | outcome [14] | caspase-3 activation [15, 22] 4.74% [at 91.7 µM] | Potency [16] | Potency [17] | Potency [18] | max response [19] 7.83% | Potency [20]

C=CC(N)=O
inactive: Potency [1] > 92 µM | Potency [2] > 92 µM | Potency [3] > 92 µM | Potency [4] | activity change, negative = cytotoxicity [5, 21] 6.17% and -0.476% | outcome [6] | caspase-3 activation [7] 0.421% and 0.897% | outcome [8] | outcome [9] | outcome [10] | outcome [11] | outcome [12] | outcome [13] | outcome [14] | caspase-3 activation [15, 22] 6.41% and -1% | Potency [16] | Potency [17] | Potency [18] | max response [19] -9.64% and 2.95% and 5.31% | Potency [20]

Clc1nc(Cl)nc(Nc2ccccc2Cl)n1
inactive: Potency [1] > 92 µM | Potency [2] > 92 µM | Potency [3] > 92 µM | Potency [4] | activity change, negative = cytotoxicity [5, 21] -4.26% | outcome [6] | caspase-3 activation [7] 0.489% | outcome [8] | outcome [9] | outcome [10] | outcome [11] | outcome [12] | outcome [13] | outcome [14] | caspase-3 activation [15, 22] -3.95% | Potency [16] | Potency [17] | Potency [18] | max response [19] 1.75% and 3.89% | Potency [20]

Clc1ccc2ccccc2c1
inactive: Potency [1] > 92 µM | Potency [2] > 92 µM | Potency [3] > 92 µM | Potency [4] | activity change, negative = cytotoxicity [5, 21] -5.07% | outcome [6] | caspase-3 activation [7] 0.888% | outcome [8] | outcome [9] | outcome [10] | outcome [11] | outcome [12] | outcome [13] | outcome [14] | caspase-3 activation [15, 22] 7.88% | Potency [16] | Potency [17] | Potency [18] | max response [19] 3.91% | Potency [20]

CC(C)(C)OO
inactive: Potency [1] > 92 µM | Potency [2] > 92 µM | Potency [3] > 92 µM | Potency [4] | activity change, negative = cytotoxicity [5, 21] -2.92% and -10.1% | outcome [6] | caspase-3 activation [7] 16.6% and 4.19% | outcome [8] | outcome [9] | outcome [10] | outcome [11] | outcome [12] | outcome [13] | outcome [14] | caspase-3 activation [15, 22] 12.8% and -1.63% | Potency [16] | Potency [17] | Potency [18] | max response [19] -29% and 2.51% | Potency [20]

COc1ccc(C=O)cc1OC
inactive: Potency [1] > 92 µM | Potency [2] > 92 µM | Potency [3] > 92 µM | Potency [4] | activity change, negative = cytotoxicity [5, 21] -7.47% | outcome [6] | caspase-3 activation [7] 1.2% | outcome [8] | outcome [9] | outcome [10] | outcome [11] | outcome [12] | outcome [13] | outcome [14] | caspase-3 activation [15, 22] -4.32% | Potency [16] | Potency [17] | Potency [18] | max response [19] -6.04% and -11.4% | Potency [20]

CC(C)(OO)c1ccccc1
inactive: Potency [1] > 92 µM | Potency [2] > 92 µM | Potency [3] > 92 µM | Potency [4] | activity change, negative = cytotoxicity [5, 21] -8.61% | outcome [6] | caspase-3 activation [7] -2.32% | outcome [8] | outcome [9] | outcome [10] | outcome [11] | outcome [12] | outcome [13] | outcome [14] | caspase-3 activation [15, 22] -7.39% | Potency [16] | Potency [17] | Potency [18] | max response [19] -6.54% and -1.29% | Potency [20]

OCC1CO1 (configuration not stated)
inactive: Potency [1] > 92 µM | Potency [2] > 92 µM | Potency [3] > 92 µM | Potency [4] | activity change, negative = cytotoxicity [5, 21] 4.62% | outcome [6] | caspase-3 activation [7] 0.767% | outcome [8] | outcome [9] | outcome [10] | outcome [11] | outcome [12] | outcome [13] | outcome [14] | caspase-3 activation [15, 22] 0.454% | Potency [16] | Potency [17] | Potency [18] | max response [19] -3.99% and -2.83% | Potency [20]
